Experimental data from the supplement of paper PMC11732987, “Enantioselective OTUD7B fragment discovery through chemoproteomics screening and high-throughput optimisation” (Communications Chemistry, 2025).

Tests used:
Test in all cases: log2 ratio of Biotin-Ahx-Ub-VS probe labelling (fragment/DMSO); higher = less target engagement (more negative = stronger competition), active = hit call of the paper (q ≤ 0.05, log2 ratio ≤ -1)
Details in all cases: compound concentration: 200 uM; treatment time: 3 h
USP19 = molecular target: T1, USP19 (UniProt O94966)
T1 sequence (whole entry): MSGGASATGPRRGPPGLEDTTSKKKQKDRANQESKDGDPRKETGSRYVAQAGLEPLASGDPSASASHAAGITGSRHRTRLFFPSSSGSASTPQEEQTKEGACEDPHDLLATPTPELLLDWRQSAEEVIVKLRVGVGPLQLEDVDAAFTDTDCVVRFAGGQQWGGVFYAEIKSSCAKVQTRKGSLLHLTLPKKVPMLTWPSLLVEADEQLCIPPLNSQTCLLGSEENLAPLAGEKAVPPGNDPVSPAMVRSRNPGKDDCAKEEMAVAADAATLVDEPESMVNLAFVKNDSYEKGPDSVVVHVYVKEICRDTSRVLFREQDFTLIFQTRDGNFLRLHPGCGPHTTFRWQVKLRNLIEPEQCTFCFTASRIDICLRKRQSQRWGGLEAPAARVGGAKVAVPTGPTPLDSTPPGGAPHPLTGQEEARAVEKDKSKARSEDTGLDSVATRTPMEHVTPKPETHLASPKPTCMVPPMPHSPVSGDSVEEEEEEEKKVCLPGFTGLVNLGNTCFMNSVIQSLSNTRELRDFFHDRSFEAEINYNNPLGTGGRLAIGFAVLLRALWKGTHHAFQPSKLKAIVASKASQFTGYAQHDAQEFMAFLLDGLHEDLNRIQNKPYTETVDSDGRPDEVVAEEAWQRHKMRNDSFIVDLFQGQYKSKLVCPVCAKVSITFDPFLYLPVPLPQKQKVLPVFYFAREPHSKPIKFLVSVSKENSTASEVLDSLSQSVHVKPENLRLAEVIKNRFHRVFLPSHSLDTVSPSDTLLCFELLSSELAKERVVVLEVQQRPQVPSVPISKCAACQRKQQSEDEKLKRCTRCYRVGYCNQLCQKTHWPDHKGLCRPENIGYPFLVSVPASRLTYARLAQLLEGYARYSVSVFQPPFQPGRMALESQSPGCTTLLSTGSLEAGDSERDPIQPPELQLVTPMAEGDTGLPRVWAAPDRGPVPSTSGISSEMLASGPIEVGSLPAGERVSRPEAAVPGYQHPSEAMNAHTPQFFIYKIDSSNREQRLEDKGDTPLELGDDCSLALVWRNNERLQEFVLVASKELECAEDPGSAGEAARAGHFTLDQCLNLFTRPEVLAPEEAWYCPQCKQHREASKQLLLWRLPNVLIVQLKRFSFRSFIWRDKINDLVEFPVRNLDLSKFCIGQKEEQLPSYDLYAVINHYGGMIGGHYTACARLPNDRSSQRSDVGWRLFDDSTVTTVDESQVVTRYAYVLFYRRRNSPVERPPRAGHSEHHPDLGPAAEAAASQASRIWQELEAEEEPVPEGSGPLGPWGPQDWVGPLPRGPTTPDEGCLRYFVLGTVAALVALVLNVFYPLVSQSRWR
Summary of the method: (§1)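 HEK293T lysate, 495 µg per sample in Tris/CHAPS/IGEPAL buffer with protease inhibitors, was treated in triplicate with fragment at 200 µM or vehicle for 3 h and then with Biotin-Ahx-Ub-VS at 0.5 µM final for 1 h. Labelled DUBs were NeutrAvidin-enriched, digested with LysC and trypsin, and run by diaPASEF LC-MS/MS. Spectronaut label-free quantities were global-median-normalised, and values are average log2 fragment/vehicle ratios by unpaired t-test on proteins with ≥2 unique peptides.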

USP22 = molecular target: T2, USP22 (UniProt Q9UPT9)
T2 sequence (whole entry): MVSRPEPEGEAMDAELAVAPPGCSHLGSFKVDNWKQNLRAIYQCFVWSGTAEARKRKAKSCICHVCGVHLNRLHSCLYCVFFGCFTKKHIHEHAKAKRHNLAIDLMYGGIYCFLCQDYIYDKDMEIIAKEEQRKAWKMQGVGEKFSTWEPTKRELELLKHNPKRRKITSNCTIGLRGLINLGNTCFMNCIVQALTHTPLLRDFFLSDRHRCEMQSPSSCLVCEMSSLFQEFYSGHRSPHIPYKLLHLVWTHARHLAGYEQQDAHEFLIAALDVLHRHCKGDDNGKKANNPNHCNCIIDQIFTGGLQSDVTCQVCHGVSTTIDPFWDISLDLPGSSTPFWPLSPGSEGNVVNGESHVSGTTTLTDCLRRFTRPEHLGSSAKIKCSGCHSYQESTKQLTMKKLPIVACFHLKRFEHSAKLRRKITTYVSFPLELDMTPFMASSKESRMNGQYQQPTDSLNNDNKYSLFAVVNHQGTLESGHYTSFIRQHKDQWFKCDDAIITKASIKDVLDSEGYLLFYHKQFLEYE
Summary of the method: as §1

USP24 = USP24 (UniProt Q9UPU5)
Sequence of USP24 (Q9UPU5 whole entry): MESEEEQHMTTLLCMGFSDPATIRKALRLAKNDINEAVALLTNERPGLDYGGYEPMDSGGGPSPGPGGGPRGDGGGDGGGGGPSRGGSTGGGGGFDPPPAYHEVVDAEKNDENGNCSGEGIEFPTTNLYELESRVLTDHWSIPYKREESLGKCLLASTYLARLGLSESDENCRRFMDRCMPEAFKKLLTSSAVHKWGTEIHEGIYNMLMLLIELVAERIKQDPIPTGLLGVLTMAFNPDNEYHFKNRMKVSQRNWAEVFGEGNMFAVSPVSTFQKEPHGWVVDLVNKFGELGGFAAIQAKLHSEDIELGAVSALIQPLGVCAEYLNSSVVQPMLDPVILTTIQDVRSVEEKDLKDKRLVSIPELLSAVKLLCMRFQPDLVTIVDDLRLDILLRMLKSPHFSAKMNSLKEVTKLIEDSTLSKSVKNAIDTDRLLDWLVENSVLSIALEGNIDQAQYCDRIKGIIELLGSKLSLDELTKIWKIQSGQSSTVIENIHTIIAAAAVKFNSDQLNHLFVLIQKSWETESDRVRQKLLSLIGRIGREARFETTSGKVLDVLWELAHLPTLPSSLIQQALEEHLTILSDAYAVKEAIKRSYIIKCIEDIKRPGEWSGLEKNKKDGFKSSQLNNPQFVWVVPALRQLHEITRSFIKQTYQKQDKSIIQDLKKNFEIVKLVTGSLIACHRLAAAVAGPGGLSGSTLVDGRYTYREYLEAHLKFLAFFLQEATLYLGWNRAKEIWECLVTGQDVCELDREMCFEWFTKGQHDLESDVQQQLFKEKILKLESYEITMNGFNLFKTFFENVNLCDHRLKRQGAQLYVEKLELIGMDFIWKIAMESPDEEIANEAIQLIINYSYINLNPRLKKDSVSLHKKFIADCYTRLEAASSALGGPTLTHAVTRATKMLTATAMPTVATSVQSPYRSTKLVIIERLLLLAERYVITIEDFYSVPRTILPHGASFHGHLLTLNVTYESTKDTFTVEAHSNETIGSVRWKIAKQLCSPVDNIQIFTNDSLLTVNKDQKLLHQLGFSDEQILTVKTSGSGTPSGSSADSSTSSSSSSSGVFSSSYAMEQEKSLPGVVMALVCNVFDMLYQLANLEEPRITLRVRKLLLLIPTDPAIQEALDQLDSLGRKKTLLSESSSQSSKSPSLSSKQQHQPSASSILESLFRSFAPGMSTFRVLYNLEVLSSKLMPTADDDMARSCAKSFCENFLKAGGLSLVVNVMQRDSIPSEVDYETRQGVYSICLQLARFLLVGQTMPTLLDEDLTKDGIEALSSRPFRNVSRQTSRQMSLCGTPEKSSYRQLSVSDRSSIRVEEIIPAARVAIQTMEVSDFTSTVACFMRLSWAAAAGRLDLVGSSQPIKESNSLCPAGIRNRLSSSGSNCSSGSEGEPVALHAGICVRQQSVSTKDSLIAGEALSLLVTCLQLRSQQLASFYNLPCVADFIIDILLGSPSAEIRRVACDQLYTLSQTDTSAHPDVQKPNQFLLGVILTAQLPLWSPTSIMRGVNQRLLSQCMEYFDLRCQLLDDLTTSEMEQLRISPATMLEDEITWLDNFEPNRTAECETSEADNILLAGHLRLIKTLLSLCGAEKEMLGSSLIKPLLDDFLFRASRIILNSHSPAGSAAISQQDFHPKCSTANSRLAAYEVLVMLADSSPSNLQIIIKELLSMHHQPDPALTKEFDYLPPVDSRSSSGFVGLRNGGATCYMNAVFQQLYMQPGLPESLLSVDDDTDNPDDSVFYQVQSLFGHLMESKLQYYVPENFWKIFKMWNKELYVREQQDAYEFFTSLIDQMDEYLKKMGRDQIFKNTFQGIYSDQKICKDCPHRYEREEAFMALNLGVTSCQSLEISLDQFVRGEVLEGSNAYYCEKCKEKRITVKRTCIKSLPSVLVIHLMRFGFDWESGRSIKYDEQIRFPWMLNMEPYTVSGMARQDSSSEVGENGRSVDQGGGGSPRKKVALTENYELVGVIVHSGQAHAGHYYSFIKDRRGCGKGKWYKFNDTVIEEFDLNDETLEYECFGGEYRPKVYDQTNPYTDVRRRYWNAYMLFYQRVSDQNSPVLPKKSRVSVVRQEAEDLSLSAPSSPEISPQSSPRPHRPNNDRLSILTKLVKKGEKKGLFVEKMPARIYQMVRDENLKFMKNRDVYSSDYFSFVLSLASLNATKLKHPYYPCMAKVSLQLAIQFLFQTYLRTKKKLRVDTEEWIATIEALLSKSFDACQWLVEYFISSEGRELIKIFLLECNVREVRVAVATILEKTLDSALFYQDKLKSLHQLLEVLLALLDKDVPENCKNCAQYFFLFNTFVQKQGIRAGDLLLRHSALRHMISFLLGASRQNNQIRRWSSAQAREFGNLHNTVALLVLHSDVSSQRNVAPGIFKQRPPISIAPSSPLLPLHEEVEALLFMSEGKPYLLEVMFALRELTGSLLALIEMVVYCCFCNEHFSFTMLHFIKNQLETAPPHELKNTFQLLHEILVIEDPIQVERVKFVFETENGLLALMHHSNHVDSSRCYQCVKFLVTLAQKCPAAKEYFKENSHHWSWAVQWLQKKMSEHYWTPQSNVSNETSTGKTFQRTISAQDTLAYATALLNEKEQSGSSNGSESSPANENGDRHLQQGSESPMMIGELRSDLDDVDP
Summary of the method: as §1

USP25 = molecular target: T3, USP25 (UniProt Q9UHP3)
T3 sequence (whole entry): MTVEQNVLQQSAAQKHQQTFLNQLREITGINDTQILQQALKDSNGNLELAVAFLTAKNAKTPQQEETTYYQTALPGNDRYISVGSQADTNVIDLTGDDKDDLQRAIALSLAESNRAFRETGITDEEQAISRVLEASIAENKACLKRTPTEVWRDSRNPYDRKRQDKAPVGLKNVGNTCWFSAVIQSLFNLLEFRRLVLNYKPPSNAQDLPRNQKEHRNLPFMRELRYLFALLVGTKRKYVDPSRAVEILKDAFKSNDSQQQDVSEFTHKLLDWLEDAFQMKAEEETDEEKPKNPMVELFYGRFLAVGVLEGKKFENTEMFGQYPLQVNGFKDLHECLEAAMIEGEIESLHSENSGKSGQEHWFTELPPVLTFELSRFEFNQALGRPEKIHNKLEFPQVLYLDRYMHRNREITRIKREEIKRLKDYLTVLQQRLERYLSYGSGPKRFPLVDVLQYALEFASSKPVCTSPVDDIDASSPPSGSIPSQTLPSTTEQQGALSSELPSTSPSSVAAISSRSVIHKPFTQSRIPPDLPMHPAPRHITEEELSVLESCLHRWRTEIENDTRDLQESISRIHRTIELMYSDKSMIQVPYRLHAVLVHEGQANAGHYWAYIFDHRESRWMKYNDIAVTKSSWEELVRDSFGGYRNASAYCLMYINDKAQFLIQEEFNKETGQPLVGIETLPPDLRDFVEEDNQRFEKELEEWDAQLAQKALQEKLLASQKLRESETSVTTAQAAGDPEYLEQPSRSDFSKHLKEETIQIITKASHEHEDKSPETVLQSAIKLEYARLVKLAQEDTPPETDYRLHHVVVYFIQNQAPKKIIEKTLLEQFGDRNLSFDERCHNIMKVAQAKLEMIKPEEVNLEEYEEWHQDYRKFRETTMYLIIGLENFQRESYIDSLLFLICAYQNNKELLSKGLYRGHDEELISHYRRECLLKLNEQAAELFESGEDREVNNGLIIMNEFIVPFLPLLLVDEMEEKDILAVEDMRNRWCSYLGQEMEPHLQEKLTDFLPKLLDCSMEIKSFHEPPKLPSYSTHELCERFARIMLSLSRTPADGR
Summary of the method: as §1

USP28 = molecular target: T4, USP28 (UniProt Q96RU2)
T4 sequence (whole entry): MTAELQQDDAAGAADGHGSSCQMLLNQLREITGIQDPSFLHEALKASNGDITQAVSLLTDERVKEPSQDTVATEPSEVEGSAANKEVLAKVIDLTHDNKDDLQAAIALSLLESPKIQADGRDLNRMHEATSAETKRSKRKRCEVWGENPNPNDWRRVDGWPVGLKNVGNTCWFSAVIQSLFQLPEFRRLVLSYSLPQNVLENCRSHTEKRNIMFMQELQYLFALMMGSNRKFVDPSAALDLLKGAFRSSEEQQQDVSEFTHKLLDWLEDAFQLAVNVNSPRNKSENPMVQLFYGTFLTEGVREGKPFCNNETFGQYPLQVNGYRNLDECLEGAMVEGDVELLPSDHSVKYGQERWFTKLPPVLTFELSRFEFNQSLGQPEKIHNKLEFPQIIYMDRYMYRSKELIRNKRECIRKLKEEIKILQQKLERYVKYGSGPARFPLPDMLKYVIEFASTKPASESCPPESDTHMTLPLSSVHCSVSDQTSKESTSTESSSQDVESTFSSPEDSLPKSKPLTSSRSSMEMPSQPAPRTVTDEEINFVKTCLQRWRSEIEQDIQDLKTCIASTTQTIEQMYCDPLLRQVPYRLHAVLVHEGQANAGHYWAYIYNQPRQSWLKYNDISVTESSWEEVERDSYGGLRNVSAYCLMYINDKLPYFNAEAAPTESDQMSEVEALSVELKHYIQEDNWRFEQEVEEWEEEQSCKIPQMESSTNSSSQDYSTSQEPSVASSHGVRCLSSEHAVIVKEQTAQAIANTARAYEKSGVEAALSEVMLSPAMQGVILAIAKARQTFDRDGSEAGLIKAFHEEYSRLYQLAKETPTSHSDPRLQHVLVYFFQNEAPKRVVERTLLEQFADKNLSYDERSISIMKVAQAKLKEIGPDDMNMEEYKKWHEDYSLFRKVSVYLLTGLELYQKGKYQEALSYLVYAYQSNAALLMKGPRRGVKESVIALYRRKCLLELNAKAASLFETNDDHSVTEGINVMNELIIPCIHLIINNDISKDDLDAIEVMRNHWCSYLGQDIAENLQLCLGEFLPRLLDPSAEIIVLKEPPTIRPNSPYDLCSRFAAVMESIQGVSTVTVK
Summary of the method: as §1

Measured: log2 ratio of Biotin-Ahx-Ub-VS probe labelling

O=C(CCl)Nc1cc(Cl)ccc1C(=O)O
inactive: USP19 -0.0222 | USP22 0.0608 | USP24 -0.0569 | USP25 0.269 | USP28 -0.0169
